Results as given in PubChem BioAssay AID504848 (National Center for Advancing Translational Sciences (NCATS), 2011).
The whole screen tested about 2,300 compounds, of which about 1,400 (61%) were called active. Not shown: some 29% with an inconclusive outcome. The call rests on the fitted dose curve; in most records, active means well fitted inhibition curve with a large enough effect; inconclusive means small, poorly fitted or top-dose-only effect, or effect the other way; inactive means no such curve, though single readings can be large or run the other way. So high a share suggests a set chosen from earlier hits. This is one part of the list.

experiment: Confirmation screen for delayed death inhibitors of the malarial parasite plastid, 96 hour incubation; further: nearly all actives have a fitted effect of over 60% in size; conditions: P. falciparum luciferase growth in erythrocytes; series mostly up to 28.7 µM
Procedure, shortened: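 Erythrocytes infected with luciferase-expressing P. falciparum (2% hematocrit, 0.1% parasitemia final) in RPMI 1640 with 0.5% Albumax, exposed to compounds 96 h at 37 C, 5% CO2. Growth inhibition read as decreased luciferase luminescence.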
Potency means the concentration at half of the fitted maximal effect.

Row | Structure (SMILES) | Potency
1 | O=c1cc(CSc2ccc(Cl)cc2)nc(-c2ccccn2)[nH]1 | 3.16 µM (active)
2 | CS(=O)(=O)c1ccc(-c2nnc(NC(=O)c3ccc(S(=O)(=O)N4CCCC4)cc3)o2)cc1 | 15.8 µM (active)
3 | COc1ccccc1NC(=O)Cc1nnc(SCC(=O)NC2CCCCC2)n1C | inactive
4 | CCCN1C2=C(C(=O)CCC2)C(c2ccc(O)c(Br)c2)C2=C1CCCC2=O | 12.6 µM (active)
5 | CC(=O)c1ccc(NC(=S)Nc2ccc3cn[nH]c3c2)cc1 | inactive
6 | CCn1nc(C)c(NC(=O)CC23CC4CC(CC(C4)C2)C3)c1C | inactive
7 | Cc1ccc(-n2ncc3c(SCc4ccccn4)ncnc32)c(C)c1 | 14.1 µM (active)
8 | COc1ccc(-c2cc(-c3ccccc3)nc(SCC(=O)Nc3nccs3)c2C#N)cc1 | 2 µM (active)
9 | Cc1ccc(NC(=O)/C(=C\c2ccc([N+](=O)[O-])cc2)NC(=O)c2ccccc2)cc1 | 2.82 µM (active)
10 | CN1c2ccccc2C(C)(C)C12CC(c1ccc(S(=O)(=O)N3CCCCC3)cc1)=NO2 (stereo not drawn) | 5.01 µM (active)
11 | COc1cc(/C=C2/CCC/C(=C\c3cc(O)c(OC)c(Cl)c3)C2=O)cc(Cl)c1O | 7.08 µM (active)
12 | COc1ccc(NS(=O)(=O)c2cc(OCC(N)=O)c(C)cc2Cl)cc1 | 5.01 µM (active)
13 | CC(C)N=C(NS(=O)(=O)c1ccccc1)C(Cl)(Cl)Cl | 4.47 µM (active)
14 | CC(C)NC(=O)NC(=O)COC(=O)c1ccccc1Oc1ccccc1 | inactive
15 | CC1=NCCN1CCNC(=O)Nc1ccc(F)cc1 | inactive
16 | COC(=O)c1ccc(COc2ccc(-c3nnn(CC(N)=O)n3)cc2)cc1 | 1.58 µM (active)
17 | Cc1cc(NC(=O)CSc2sc3c(O)cc(=O)[nH]c3c2C#N)ccc1Br | 5.62 µM (active)
18 | COc1ccc(NC(=O)N2CCCc3cc(C)ccc32)c(OC)c1 | 12.6 µM (active)
19 | CO[C@H](C(=O)[C@@H](O)[C@@H](C)O)C1Cc2cc3cc(O[C@H]4C[C@@H](O[C@H]5C[C@@H](O)[C@H](O)[C@@H](C)O5)[C@@H](O)[C@@H](C)O4)c(C)c(O)c3c(O)c2C(=O)[C@H]1O[C@H]1C[C@@H](O[C@H]2C[C@@H](O[C@H]3C[C@](C)(O)[C@H](O)[C@@H](C)O3)[C@H](O)[C@@H](C)O2)[C@H](O)[C@@H](C)O1 (stereo partly drawn) | 0.562 µM (active)
20 | O=C(N/N=C/c1ccc([N+](=O)[O-])cc1)c1cccc(N2CCCC2=O)c1 | 10 µM (active)
21 | CC(=O)/C(C#N)=C1\NC(=O)C(Cc2cc(Cl)ccc2Cl)S1 (stereo not drawn) | 14.1 µM (active)
22 | COC(=O)C(NC(=O)c1ccccc1C)(Nc1ncc(S(=O)(=O)c2ccc([N+](=O)[O-])cc2)s1)C(F)(F)F (stereo not drawn) | 3.16 µM (active)
23 | CC[C@]1([C@H]2O[C@@H]([C@@H]3O[C@](O)(CO)[C@@H](C)C[C@H]3C)C[C@H]2C)CC[C@@H]([C@]2(C)CC[C@@]3(C[C@@H](O)[C@@H](C)[C@@H]([C@H](C)[C@H](OC)[C@H](C)C(=O)O)O3)O2)O1 | 0.112 µM (active)
24 | O=C1CN(c2nc(-c3cccnc3)nc3scc(-c4ccccc4)c23)CCN1 | inactive
25 | O=C(NC1C=CS(=O)(=O)C1)c1sc2ccccc2c1Cl (stereo not drawn) | 0.398 µM (active)

Row | Structure (SMILES) | Potency
26 | CC(C)(CNC(=O)/C=C/c1ccc(F)cc1)CNC(=O)/C=C/c1ccc(F)cc1 | 8.91 µM (active)
27 | CCOc1ccc2nc(C)cc(Nc3cccc([N+](=O)[O-])c3)c2c1 | 2 µM (active)
28 | CCCNC(=O)C(Cc1ccc(F)cc1)NC(=O)c1ccccc1 (stereo not drawn) | 6.31 µM (active)
29 | Cn1nnnc1Sc1ncnc2scc(-c3cccc(F)c3)c12 | 6.31 µM (active)
30 | COc1cc(/C=C2\COC/C(=C\c3cc(OC)c(OC)c(OC)c3)C2=O)cc(OC)c1OC | 2.51 µM (active)
31 | CCCCCCCOc1ccc(C2(C)NC(=O)NC2=O)cc1 (stereo not drawn) | 8.91 µM (active)
32 | CCc1ccc(/C=N/n2c(C)cc(C)c(C#N)c2=O)cc1 | 6.31 µM (active)
33 | COc1ccc(S(=O)(=O)Nc2cccc(-c3ccc(N4CCCCCC4)nn3)c2)c(OC)c1 | 11.2 µM (active)
34 | CC1(CCc2ccc3c(c2)OCO3)NCCc2c1[nH]c1ccccc21 (stereo not drawn) | 7.08 µM (active)
35 | Cc1ccc2nc(CNC(=O)C3CCC(=O)N(Cc4ccccc4F)C3)cn2c1 (stereo not drawn) | 11.2 µM (active)
36 | CCCCSc1nnc(-c2cc3c(C(F)(F)F)nn(C)c3s2)n1C | 10 µM (active)
37 | Cc1ccc(S(=O)(=O)N(CC(=O)NCc2ccco2)c2ccccc2C)cc1 | 11.2 µM (active)
38 | COc1ccc(CNn2c(-c3ccccc3F)nc3ccccc3c2=O)cc1OC | 5.01 µM (active)
39 | COc1ccc2cc(C(=O)/C=C/c3cc(OC)c(O)c(OC)c3)ccc2c1 | 15.8 µM (active)
40 | O=C(c1ccccc1)c1nn(-c2ccc(Cl)cc2)c(=O)cc1C(F)(F)F | 12.6 µM (active)
41 | COc1cccc(Nc2ccc(N3CCCCC3)cc2)c1OC | 0.355 µM (active)
42 | CCOc1ccc(S(=O)(=O)N2CCCC(C(=O)NC3CC3)C2)cc1Cl (stereo not drawn) | 10 µM (active)
43 | Cc1cccc(C)c1OCc1cc(C(=O)N(C)Cc2nc3ccccc3[nH]2)no1 | 14.1 µM (active)
44 | CC(C)(C)OC(=O)CNC(=O)c1[nH]cnc1C(=O)NC1CCN(C(=O)OC(C)(C)C)CC1 | 12.6 µM (active)
45 | COc1ccccc1OCC(=O)NNc1c2ccccc2nc2ccccc12 | 5.01 µM (active)
46 | COc1cccc(CN(C)CC2CCCN(CCc3ccc(Cl)cc3)C2)c1OC (stereo not drawn) | 2.82 µM (active)
47 | C=CCNC(=O)c1cnc2n(c1=O)CCS2 | inactive
48 | COc1ccc(-c2cc(CNC(=O)CCl)on2)cc1 | 1.41 µM (active)
49 | O=C(CSc1nc(-c2ccco2)cc(C(F)(F)F)n1)Nc1ccccc1C(F)(F)F | 12.6 µM (active)
50 | CCN1CCN(c2ccc(NC(=O)c3ccc([N+](=O)[O-])o3)cc2Cl)CC1 | 7.94 µM (active)

Row | Structure (SMILES) | Potency
51 | COCCn1c(SCC(=O)Nc2ccccc2F)nc2c(c1=O)SCC2 | inactive
52 | COc1ccc2c(c1OC)C(=O)N1N=C(c3ccccc3)CC21 (stereo not drawn) | 2.24 µM (active)
53 | CC1=NNC(=O)/C1=C\c1cn(-c2ccccc2)nc1-c1cccs1 | 5.62 µM (active)
54 | c1ccc2oc(Cc3ccc(Cc4nc5ccccc5o4)cc3)nc2c1 | 8.91 µM (active)
55 | CCCSc1nc2c(cnn2-c2ccccc2)c(=O)[nH]1 | inactive
56 | O=C(OC[C@@H]1O[C@@](O)(COC(=O)c2cccnc2)[C@H](OC(=O)c2cccnc2)[C@H]1OC(=O)c1cccnc1)c1cccnc1 | 6.31 µM (active)
57 | O=C(CSc1nc2c(sc3ccccc32)c(=O)n1-c1ccccc1)NCc1ccco1 | 12.6 µM (active)
58 | OC1CCN(c2c3c(nc4cc(-c5ccc(Cl)cc5)nn24)CCC3)CC1 | 3.98 µM (active)
59 | CCCCCCn1ccc(=N)cc1 | 3.55 µM (active)
60 | CCN(CC)CCn1c2c(c(SCC(=O)Nc3nc4ccccc4s3)nc1=O)CCCC2 | 2 µM (active)
61 | CC(=O)Nc1nc2ccccc2n1Cc1ccc(C)cc1 | 5.62 µM (active)
62 | CCOc1ccc(-n2c(N)c(-c3nc4ccccc4n3C)c3nc4ccccc4nc32)cc1 | 3.98 µM (active)
63 | O=C1/C(=C/c2ccccc2F)SC(=S)N1CC(=O)N1CCCCC1c1cccnc1 (stereo not drawn) | 10 µM (active)
64 | CCn1c(/C=C/N(C(C)=O)c2ccccc2)[n+](CC)c2ccc(Cl)cc21 | 1 µM (active)
65 | CC(C)N1CCC(N2CCN(Cc3ccc(-c4ccc(Cl)cc4)o3)CC2CCO)CC1 (stereo not drawn) | 5.01 µM (active)
66 | COc1ccccc1NS(=O)(=O)c1ccc(NN=C2CCCC2)c([N+](=O)[O-])c1 | 11.2 µM (active)
67 | Cc1[nH]c(=O)[nH]c(=O)c1S(=O)(=O)N1CCCC(C(=O)N2CCN(c3cccc(C(F)(F)F)c3)CC2)C1 (stereo not drawn) | 8.91 µM (active)
68 | Cc1cc(=O)n2nc(N3CCC(C(=O)NCc4ccc(F)cc4)CC3)sc2n1 | 8.91 µM (active)
69 | CCOC(=O)c1cc(-c2ccccc2)sc1NC(=O)C(C)OC(=O)c1cccnc1Cl (stereo not drawn) | 6.31 µM (active)
70 | O=C(CCC1CCCCC1)NCCN1C2=NC[C@H](Cc3ccccc3)N2C[C@H]1Cc1ccc(O)cc1 | 6.31 µM (active)
71 | CC(=O)Nc1sc2c(c1-c1nc3ccccc3s1)CCN(C(C)C)C2 | 0.316 µM (active)
72 | COc1ccc(/C=C2\CCC/C(=C\C=N\N(C)C)C2=O)cc1 | 12.6 µM (active)
73 | Cc1ncc(CO)c(/C=N/NC(=S)Nc2ccc(F)cc2)c1O | 14.1 µM (active)
